High-throughput results as filed in PubChem BioAssay.
In the library only some 8.7% were active in any assay of this set; here they are far more common.
Sfp PPTase inh = inhibitors of Bacillus subtilis Sfp phosphopantetheinyl transferase; Q9F4F7; Biochemical Sfp PPTase activity, qHTS; Potency, µM, usual class: inhibitors; 310,000 tested, 3.5% active; AID 1490;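 further: the enzyme is Sfp with the accession as filed and its product quenches rhodamine fluorescence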
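Fluorescence-quenching assay: 15 nM Sfp-PPTase preincubated 15 min at room temperature with compound, then 5 uM rhodamine-CoA and 12.5 uM BHQ-2-labelled YbbR peptide added. Fluorescence (ex 525/em 598 nm) read at start and after 30 min; difference gives rate.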
ALOX12 inh = inhibitors of human 12S-lipoxygenase ALOX12. P18054. purified 12hLO, xylenol orange hydroperoxide absorbance. Potency, µM (titrated, usually from 108 µM), usual class: inhibitors. 580,000 tested, 1.1% active. AID 1671190
Target sequence (P18054 whole entry, looked up): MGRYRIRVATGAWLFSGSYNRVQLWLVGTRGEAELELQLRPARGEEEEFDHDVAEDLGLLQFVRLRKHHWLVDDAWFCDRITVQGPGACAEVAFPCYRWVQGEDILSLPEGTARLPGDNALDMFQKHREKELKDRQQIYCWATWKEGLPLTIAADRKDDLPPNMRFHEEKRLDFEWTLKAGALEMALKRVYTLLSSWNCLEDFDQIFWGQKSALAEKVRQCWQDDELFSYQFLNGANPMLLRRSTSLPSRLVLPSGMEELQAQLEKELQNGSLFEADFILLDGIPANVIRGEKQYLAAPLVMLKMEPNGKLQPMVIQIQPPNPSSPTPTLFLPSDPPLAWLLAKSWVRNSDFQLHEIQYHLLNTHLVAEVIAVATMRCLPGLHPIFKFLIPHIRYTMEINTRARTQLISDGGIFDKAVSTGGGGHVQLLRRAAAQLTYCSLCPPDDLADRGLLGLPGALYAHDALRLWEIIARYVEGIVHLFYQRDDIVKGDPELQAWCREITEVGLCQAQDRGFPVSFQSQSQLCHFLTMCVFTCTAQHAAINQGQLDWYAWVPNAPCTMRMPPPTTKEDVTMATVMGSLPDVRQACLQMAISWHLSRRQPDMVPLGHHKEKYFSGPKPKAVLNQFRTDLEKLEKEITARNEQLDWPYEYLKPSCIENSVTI
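Purified human 12hLO (150 nM final) in 25 mM Hepes, 0.01% Triton X-100, pH 7.0 was preincubated 15 min at room temperature with compound. Then 40 uM arachidonic acid was added, 30 min. Hydroperoxide was read by Fe-XO absorbance ratio 573/405 nm.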
BAZ2B inh = inhibitors of human BAZ2B bromodomain; AlphaScreen BAZ2B-H3K14Ac peptide displacement; Potency, µM (series often up to 114 µM), usual class: inhibitors; 360,000 tested, 4.4% active; AID 504333; further: nearly all actives have a fitted effect of over 60% in size
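Protein-peptide AlphaScreen: BAZ2B 50 nM, b-H3K14Ac 50 nM, 1x PBS pH 7.4 + 0.01% Tween-20. Preincubation 30 min RT; cpd 30 min RT (top 110 uM); beads 20 min RT, light-protected.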
G9a inh = inhibitors of human histone lysine methyltransferase G9a; Potency, µM (top dose mostly 102 µM), usual class: inhibitors; 350,000 tested, 8.8% active; G9a H3K9 monomethylation, AlphaScreen, 2 h; Q96KQ7; further: nearly all actives have a fitted effect of over 75% in size
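AlphaScreen read-out: biotin-H3K9 peptide (500 nM) methylation by 20 nM enzyme with 20 uM SAM, 2 h at room temperature after 15 min compound preincubation; anti-monomethyl H3K9 antibody plus donor/acceptor beads, 10 min dark.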
HP1b chromo inh = inhibitors of HP1-beta chromodomain binding to methylated histone tails. P83916. AlphaScreen HP1-beta / biotin-H3K9me3 peptide binding. Potency, µM (top dose mostly 114 µM), hits mostly inhibitors. 390,000 tested, 0.56% active. AID 540317; further: nearly all actives have a fitted effect of over 70% in size
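Compound inhibition of the preformed complex between 50 nM HP1-beta and 50 nM biotinylated H3K9me3 peptide was read by AlphaScreen. Buffer was PBS pH 7.4 with 0.01% Tween-20. Incubations ran 30 min at room temperature, with 10 ug/mL donor/acceptor beads.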
JMJD2A Tudor inh = inhibitors of human JMJD2A Tudor domain; O75164; AlphaScreen JMJD2A-Tudor / H3K4me3 peptide binding; Potency, µM (titrated, usually from 114 µM), hits mostly inhibitors; 390,000 tested, 4.4% active; further: nearly all actives have a fitted effect of over 50% in size
Of the large screens only hits and unclear results are named; the others gave an inactive call. The call rests on the fitted dose curve; in most records, active means well fitted curve in the direction sought with a large enough effect; inconclusive means small, poorly fitted or top-dose-only effect, or another doubt; inactive means no such curve, though single readings can be large; an effect the other way counts as inactive or inconclusive.

CCS(=O)(=O)N1CCN(C2CCC(C)CC2)CC1 (stereo not given)	ALOX12 inh inconclusive, BAZ2B inh 56.2µM, G9a inh 5.62µM, HP1b chromo inh inconclusive, JMJD2A Tudor inh 6.31µM
CC1=NNC(=O)C1Br (stereo not given)	ALOX12 inh inconclusive, HP1b chromo inh 14.1µM, JMJD2A Tudor inh 89.1µM (no result: Sfp PPTase inh, BAZ2B inh, G9a inh)
C/C(=C/CCC(C)[C@H]1CC[C@@]2(C)C3=C(CC[C@]12C)[C@@]1(C)CCC(=O)C(C)(C)[C@@H]1CC3)C(=O)O (stereo not given in full)	BAZ2B inh inconclusive, G9a inh inconclusive, JMJD2A Tudor inh 63µM
COc1ccc(CN2CCNCC2)cc1	G9a inh inconclusive
CCC1Nc2ncnc(N3CCN(c4ccccn4)CC3)c2N(Cc2ccc(Br)cc2)C1=O (stereo not given)	ALOX12 inh inconclusive, JMJD2A Tudor inh 79.4µM (no result: Sfp PPTase inh, BAZ2B inh, G9a inh)
Cc1cc(C(=O)C[N+]23CCN(CC2)CC3)c(C)n1-c1ccc(Br)cc1	BAZ2B inh 79.4µM, G9a inh inconclusive
CCN(CC)CCN=Cc1c(O)n(CCC2=CCCCC2)c(=O)[nH]c1=O	none
CC(C)(CC(=O)O)CC(=O)N1C[C@@H]2C[C@H](C1)c1c(-c3cccs3)ccc(=O)n1C2	none (no result: Sfp PPTase inh, BAZ2B inh, G9a inh, HP1b chromo inh, JMJD2A Tudor inh)
O=C1CC(=O)N(c2ccccc2F)C(=O)N1	Sfp PPTase inh inconclusive, G9a inh inconclusive
Clc1ccc(CO[C@@H](Cn2ccnc2)c2ccc(Cl)cc2Cl)cc1	G9a inh inconclusive (no result: ALOX12 inh, BAZ2B inh, HP1b chromo inh, JMJD2A Tudor inh)
COc1cc2c(cc1CCc1ccccc1)N(C(=O)c1ccn(C)n1)CC21CCN(C(C)=O)CC1	none (no result: Sfp PPTase inh, BAZ2B inh, G9a inh, HP1b chromo inh, JMJD2A Tudor inh)
Clc1ccc(Cl)c(-c2ccc(CNC3CN4CCC3CC4)o2)c1 (stereo not given)	ALOX12 inh 8.9µM (no result: Sfp PPTase inh, BAZ2B inh, G9a inh, HP1b chromo inh, JMJD2A Tudor inh)
Cc1ccc2ccccc2c1NC(=O)CNC1CCCCC1	none
O=c1[nH]c(=O)n(CCC2=CCCCC2)c(O)c1C=NCc1cccnc1	G9a inh 50.1µM
COc1ccccc1C=C1C(=O)NC(=S)NC1=O	ALOX12 inh inconclusive, HP1b chromo inh inconclusive, JMJD2A Tudor inh 20µM (no result: Sfp PPTase inh, BAZ2B inh, G9a inh)
CCCCC/C=C\C/C=C\CCCCCCCC(=O)NCCCC(=O)O	none (no result: ALOX12 inh, BAZ2B inh, G9a inh, HP1b chromo inh, JMJD2A Tudor inh)
Cc1ccc(-c2n[nH]c(=S)n2-c2ccccc2)cc1	Sfp PPTase inh 79.4µM, G9a inh 1.26µM, JMJD2A Tudor inh 20µM
CN(C)[C@@H]1CN(C(=O)Cc2ccc(Cl)cc2)C[C@H]1CO	none (no result: Sfp PPTase inh, BAZ2B inh, G9a inh, HP1b chromo inh, JMJD2A Tudor inh)
CCC1C=CC=CC[C@H](C)[C@@H](O)[C@](C)(O)C(=O)[C@@H](C)[C@H](O)[C@@H](C)C(=O)[C@H](C)[C@@H](O)[C@H](C)C=CC(=O)OC2[C@@H](C)C(CC1)OC1(CC[C@@H](C)C(C[C@H](C)O)O1)[C@@H]2C (stereo not given in full)	none (no result: Sfp PPTase inh, ALOX12 inh, HP1b chromo inh, JMJD2A Tudor inh)
COc1ccc2c3c1OC1C(O)C=CC4C(C2)[N+](C)(C)CCC341 (stereo not given)	Sfp PPTase inh inconclusive, ALOX12 inh 44.7µM, BAZ2B inh 22.4µM, G9a inh 7.94µM, HP1b chromo inh inconclusive, JMJD2A Tudor inh 15.8µM
O=C(O)C1=NOC2CN(CC3CCCC3)CC12 (stereo not given)	none (no result: Sfp PPTase inh, BAZ2B inh, G9a inh, HP1b chromo inh, JMJD2A Tudor inh)
O=C1N(c2ccccn2)C[C@H]2CN(Cc3ccccc3)CCN12	none (no result: Sfp PPTase inh, BAZ2B inh, G9a inh, HP1b chromo inh, JMJD2A Tudor inh)
Cc1ncc2c(n1)C[C@@H]1CC[C@H]2N1C(=O)NC(C)(C)C	none (no result: Sfp PPTase inh, BAZ2B inh, G9a inh, HP1b chromo inh, JMJD2A Tudor inh)
O=C(O)CNC(=O)C(CS)Cc1ccccc1 (stereo not given)	Sfp PPTase inh 0.794µM, ALOX12 inh inconclusive
COc1ccccc1/C=C1\C(=O)NC(=S)N(c2ccccc2)C1=O	Sfp PPTase inh 44.7µM, ALOX12 inh inconclusive, G9a inh 28.2µM, JMJD2A Tudor inh 28.2µM
Cc1cccc(OCCn2cccc2/C=C2/C(=O)NC(=O)N(Cc3ccco3)C2=O)c1	Sfp PPTase inh 56.2µM, BAZ2B inh 44.7µM (no result: G9a inh)
COc1cc2c(cc1OC)C1C(=O)c3ccc4c(c3OC1CO2)CC(C(C)C)O4 (stereo not given)	JMJD2A Tudor inh 44.7µM (no result: Sfp PPTase inh, BAZ2B inh, G9a inh)
CN1CCC2(CC1)N1CC3(C)CN2CC(C)(C1)C3=O	none (no result: Sfp PPTase inh, BAZ2B inh, G9a inh, HP1b chromo inh, JMJD2A Tudor inh)
COc1ccc(CN2C(=O)NC(=O)/C(=C/c3ccc([N+](=O)[O-])s3)C2=O)cc1	Sfp PPTase inh 20µM, ALOX12 inh inconclusive, BAZ2B inh 25.1µM, G9a inh 8.91µM, HP1b chromo inh 28.2µM, JMJD2A Tudor inh 22.4µM
O=C1NC(=O)N(Cc2ccco2)C(=O)/C1=C\c1cccn1CCOc1ccc(Cl)cc1	Sfp PPTase inh 44.7µM, ALOX12 inh 39.8µM, BAZ2B inh 39.8µM, JMJD2A Tudor inh inconclusive
COc1ccc(CN2C(=O)CC(=O)NC2=S)cc1	Sfp PPTase inh inconclusive, ALOX12 inh 45µM, BAZ2B inh inconclusive, G9a inh 71µM
COc1cc2c(cc1OCC1CC1)NC(=O)C21CCN(c2nccc(C(F)(F)F)n2)CC1	none (no result: Sfp PPTase inh, BAZ2B inh, G9a inh, HP1b chromo inh, JMJD2A Tudor inh)
CC1(C)S[C@H]2[C@@H](N)C(=O)N2[C@H]1C(=O)O	Sfp PPTase inh 56.2µM (no result: ALOX12 inh, BAZ2B inh, G9a inh, HP1b chromo inh, JMJD2A Tudor inh)
